Six compounds from PubChem BioAssay can be followed below.

Assay [1] deals with 6-phosphogluconate dehydrogenase, decarboxylating (Homo sapiens) (UniProt P52209). The experiment in a line: inhibition of human phosphogluconate dehydrogenase – biochemical, recombinant enzyme, NADPH absorbance, primary screen (AID 1159550;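 active = at least 20% inhibition of 6-phosphogluconate dehydrogenase activity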). The conditions noted are these: recombinant 6PGD, NADPH absorbance 341 nm; at 10 µM; stronger effect = higher value.
6-phosphogluconate dehydrogenase, decarboxylating (Homo sapiens), sequence (P52209 whole entry, looked up): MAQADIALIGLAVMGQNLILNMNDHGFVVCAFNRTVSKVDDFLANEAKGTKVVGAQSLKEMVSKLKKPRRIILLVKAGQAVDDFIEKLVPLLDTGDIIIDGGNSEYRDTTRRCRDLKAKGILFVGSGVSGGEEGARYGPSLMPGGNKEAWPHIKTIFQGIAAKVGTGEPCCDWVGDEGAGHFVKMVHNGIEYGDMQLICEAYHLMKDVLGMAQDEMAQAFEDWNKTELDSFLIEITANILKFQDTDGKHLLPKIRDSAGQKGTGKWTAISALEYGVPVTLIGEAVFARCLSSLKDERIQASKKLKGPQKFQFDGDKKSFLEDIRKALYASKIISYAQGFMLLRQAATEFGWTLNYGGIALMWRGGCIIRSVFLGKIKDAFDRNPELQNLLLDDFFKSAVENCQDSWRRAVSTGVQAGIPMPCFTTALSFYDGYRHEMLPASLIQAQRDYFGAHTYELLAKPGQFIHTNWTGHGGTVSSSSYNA
The nature of assay [2]: viability loss in pontine glioma line – cell-based, SU-DIPG-XVII, MIPE5.0, CellTiter-Glo, qHTS, dose response (AID 1347060; cut-off not given, nearly all actives have AC50 up to about 26 µM). The conditions noted are these: CellTiter-Glo ATP luminescence.
A short description of assay [3]: viability loss in pontine glioma line – cell-based, SU-DIPG-XIII, MIPE4.0, CellTiter-Glo, qHTS, dose response (AID 1347061; cut-off not given, nearly all actives have AC50 up to about 37 µM;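 note: cells exposed to compound for 48 hours before readout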). The conditions noted are these: CellTiter-Glo ATP luminescence. In general terms: ATP-based viability assays read luminescence as a measure of living cells.
Assay [4] in a line: viability loss in pontine glioma line – cell-based, JHH-DIPG-1, MIPE4.0, CellTiter-Glo, qHTS, dose response (AID 1347062; cut-off not given, nearly all actives have AC50 up to about 27 µM). The conditions noted are these: JHH-DIPG-1 viability, CellTiter-Glo ATP luminescence.
Assay [5] can be described thus: viability loss in pontine glioma line – cell-based, SU-DIPG-IV, MIPE4.0, CellTiter-Glo, qHTS, dose response (AID 1347063; cut-off not given, nearly all actives have AC50 up to about 30 µM;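 note: compound exposure lasted 48 hours before the viability readout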). The conditions noted are these: CellTiter-Glo ATP luminescence.
Assay [6] is described as follows: growth inhibition of DIPG cells – cell-based, MIPE4.0 library, CellTiter-Glo luminescence, qHTS (AID 1347066; cut-off not given, nearly all actives have AC50 up to about 30 µM;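 note: cells exposed to compound for 48 hours before readout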). The conditions noted are these: SU-DIPG-VI viability, CellTiter-Glo ATP luminescence.
Assay [7] in a line: JHH-DIPG-1 glioma cell viability, MIPE5.0 library, CellTiter-Glo luminescence, qHTS (AID 1347067; cut-off not given, nearly all actives have AC50 up to about 26 µM;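 note: cells exposed to compound for 48 hours before readout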). The conditions noted are these: JHH-DIPG-1 glioma viability, CellTiter-Glo ATP luminescence.
Assay [8] is described as follows: growth inhibition of DIPG cells – cell-based, MIPE5.0 library, qHTS (AID 1347068; cut-off not given, nearly all actives have IC50 up to about 30 µM). The settings on record: SU-DIPG-XXV viability. A general note: Quantitative high-throughput screening tests each substance at several concentrations.
The target in assay [9] is NAD(+) hydrolase SARM1 (Homo sapiens) (UniProt Q6SZW1). The experiment in a line: blocking NAD cleavage by SARM1 SAM-TIR – cell lysate, NAD-Glo luminescence (AID 1508614;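 active = compound whose remaining NAD level is above about 45 nM, limit read from the data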;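 note: higher remaining NAD means stronger inhibition of SARM1 NADase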). The conditions noted are these: SAM-TIR HEK293T lysate NADase, at 1 µM, stronger effect = higher value.
NAD(+) hydrolase SARM1 (Homo sapiens), sequence (Q6SZW1 whole entry, looked up, the tested form may be a part): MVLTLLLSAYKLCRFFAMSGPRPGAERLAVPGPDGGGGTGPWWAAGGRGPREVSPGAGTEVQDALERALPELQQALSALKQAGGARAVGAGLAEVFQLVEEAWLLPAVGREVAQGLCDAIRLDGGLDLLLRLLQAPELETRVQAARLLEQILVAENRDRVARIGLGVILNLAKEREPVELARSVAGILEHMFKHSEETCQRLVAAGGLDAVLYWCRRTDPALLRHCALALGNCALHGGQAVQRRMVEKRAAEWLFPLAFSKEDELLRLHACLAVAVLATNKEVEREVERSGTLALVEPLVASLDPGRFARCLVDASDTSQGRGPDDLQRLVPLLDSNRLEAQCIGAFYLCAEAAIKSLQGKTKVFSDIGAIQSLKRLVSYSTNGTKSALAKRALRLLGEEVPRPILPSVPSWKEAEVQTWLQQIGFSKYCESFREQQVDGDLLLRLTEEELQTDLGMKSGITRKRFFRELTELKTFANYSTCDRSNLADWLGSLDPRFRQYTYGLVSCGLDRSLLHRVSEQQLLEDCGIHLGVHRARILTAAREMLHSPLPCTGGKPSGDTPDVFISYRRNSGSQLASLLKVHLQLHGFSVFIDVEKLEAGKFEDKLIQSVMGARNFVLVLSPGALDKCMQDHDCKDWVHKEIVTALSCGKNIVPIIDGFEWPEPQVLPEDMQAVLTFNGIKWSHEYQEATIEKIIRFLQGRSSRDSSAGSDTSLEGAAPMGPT
For assay [10], the target named is Mitogen-activated protein kinase 7 (Homo sapiens) (UniProt Q13164). The experiment in a line: Gal4-ERK5 driven luciferase induction – cell-based, HTS, primary screen (AID 1508626;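 active = luciferase signal above three times the same-plate solvent-only control wells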;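 note: luciferase driven by Gal4-ERK5 fusion binding five Gal4 sites before minimal TATA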). The conditions noted are these: HeLa Gal4-ERK5 transactivation, 18 h, at 5 µM, stronger effect = higher value.
Mitogen-activated protein kinase 7 (Homo sapiens), sequence (Q13164 whole entry, looked up, the tested form may be a part): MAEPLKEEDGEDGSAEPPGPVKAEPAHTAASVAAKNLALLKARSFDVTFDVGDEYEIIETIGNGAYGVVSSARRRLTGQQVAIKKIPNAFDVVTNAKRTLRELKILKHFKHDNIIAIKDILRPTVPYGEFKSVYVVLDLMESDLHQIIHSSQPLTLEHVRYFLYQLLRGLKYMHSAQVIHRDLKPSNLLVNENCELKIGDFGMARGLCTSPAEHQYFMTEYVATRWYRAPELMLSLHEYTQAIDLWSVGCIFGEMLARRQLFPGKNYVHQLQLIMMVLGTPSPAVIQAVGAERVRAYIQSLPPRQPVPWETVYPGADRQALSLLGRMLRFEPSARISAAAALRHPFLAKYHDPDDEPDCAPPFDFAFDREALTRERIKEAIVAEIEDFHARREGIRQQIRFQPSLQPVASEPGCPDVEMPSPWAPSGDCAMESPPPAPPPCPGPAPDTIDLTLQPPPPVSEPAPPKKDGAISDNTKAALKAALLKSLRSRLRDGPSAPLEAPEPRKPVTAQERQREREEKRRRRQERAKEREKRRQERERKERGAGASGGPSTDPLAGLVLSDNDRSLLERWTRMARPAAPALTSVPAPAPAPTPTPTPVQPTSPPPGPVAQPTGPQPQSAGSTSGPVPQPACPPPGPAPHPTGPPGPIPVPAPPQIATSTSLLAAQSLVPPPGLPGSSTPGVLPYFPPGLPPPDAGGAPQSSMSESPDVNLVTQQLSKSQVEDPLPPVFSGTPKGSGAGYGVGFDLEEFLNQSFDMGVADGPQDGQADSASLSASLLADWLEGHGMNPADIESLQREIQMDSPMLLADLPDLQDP
The nature of assay [11]: blockers of polyQ-driven CASP3 activation – cell-based (AID 1583). The settings on record: polyglutamine-induced caspase-3 activation, cell assay; stronger effect = higher value;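 tested at 10 µM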.
A short description of assay [12]: yeast 75Q aggregation reduction – 75Q-TubU reporter (AID 1593). The conditions noted are these: Yeast 75Q polyglutamine aggregation reporter.
A short description of assay [13]: restoration of touch response, mutant HTT neurons – whole organism, C. elegans mechanosensory neurons, N-terminal huntingtin (AID 1599). The conditions noted are these: C. elegans polyQ-huntingtin mechanosensory neurons, stronger effect = higher value.
Assay [14] in a line: blockers of cytochrome c efflux from mitochondria – biochemical, purified mitochondria (AID 1603).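 Note: mouse liver mitochondria challenged with calcium chloride; signal normalized to the plate average as 100%.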 The settings on record: stronger effect = lower value.
A short description of assay [15]: polyglutamine aggregate formation blockers (AID 1604). The settings on record: polyglutamine-induced protein aggregation inhibition assay; stronger effect = higher value; tested at 2.5 µM.
A short description of assay [16]: glutamate transport activators, MN-1 cells, MN-1 cell line (AID 1612).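 Note: tested at 1 µM final; 0% = mean of DMSO vehicle wells on each plate; positive means more glutamate uptake than control and negative means less.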 The conditions noted are these: MN-1 motor neuron cells, stronger effect = higher value.
A short description of assay [17]: GFP-Q80 aggregate reduction, neuronal-like cells, cell-based, NGF-treated PC12, GFPQ80 (AID 1614).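 Note: lower means fewer inclusions and 0 means no inclusions at all.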 The conditions noted are these: PC12 NGF-treated GFP-polyQ80 inclusion reduction.
Assay [18] is described as follows: 75Q-TubH aggregate inhibition, S. cerevisiae, yeast (AID 1616). The conditions noted are these: S. cerevisiae 75Q-TubH polyglutamine aggregation suppression; stronger effect = higher value.
Assay [19] in a line: compounds altering circadian rhythm period length – cell-based, LOPAC library, luminescence reporter (AID 2774).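 Note: values are relative to mean of DMSO wells on each plate.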 The conditions noted are these: circadian reporter cells, at 7 µM, actives lie on both sides.
Assay [20] in a line: viability loss with induced miR-34 in A549 – imaging, A549 dox-inducible miR-34, nuclei and caspase counts, primary screen (AID 1347080;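 active = compounds whose cell count with miR-34 switched on is under 0.7 times the count with it off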). The settings on record: A549 miR-34 inducible, Hoechst nuclei count, 48 h.
The nature of assay [21]: chitosan synthesis blockers in C. neoformans – flow cytometry, Cibacron Brilliant Red staining (AID 1347148).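 Note: compound exposure lasted three days at 37 degrees C.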 The settings on record: Cryptococcus neoformans chitosan, stronger effect = lower value; at 10 µM unless noted. On the technique in general: In flow cytometry, cells or beads pass a laser one at a time.
A short description of assay [22]: rescue of PC12 cells from polyQ htt toxicity – LDH release (AID 1610). The settings on record: PC12 mutant huntingtin toxicity, final LDH at 4 uM, stronger effect = lower value.
Assay [23] in a line: P. berghei load reduction in hepatocytes – cell-based, HepG2, luciferase luminescence, HepG2 viability, primary screen (AID 624349; in the data active = parasite load remaining mostly below about 12%, no sharp cut-off; inactive = mostly above about 10%;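 note: 100% = mean of DMSO negative control wells on the same plate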). The settings on record: P. berghei liver stage in HepG2, luciferase luminescence, concentration not given here; parasite load remaining: stronger effect = lower value; viability: measured here: HepG2 viability without parasites.
The subject of assay [24] is Hepatitis C virus NS3 helicase. Put plainly: blockers of NS3h binding to ssDNA – biochemical, fluorescence polarization, LOPAC1280 library, primary screen (AID 687035; in the data active = inhibition above about 37%). The settings on record: Purified HCV NS3 helicase, Cy5-dT15 ssDNA binding fluorescence polarization; stronger effect = higher value; concentration not given here.
Assay [25] can be described thus: compounds altering Cy5-DNA-NS3h complex signal – biochemical, LOPAC1280, artefact control for HCV NS3 helicase inhibitor project (AID 687037). The settings on record: Cy5-DNA-NS3h complex fluorescence interference counterscreen.
The nature of assay [26]: blockers of cellular phospholipid synthesis – cell-based, LOPAC library, screen 4, primary screen (AID 1347384). The conditions noted are these: animal cells, phospholipid biosynthesis inhibition screen; at 10 µM.
Assay [27] is described as follows: galactose survival enhancers in mitochondrial complex I cybrids – cell-based, galactose medium, ATP luminescence, primary screen (AID 1645843;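 active = z-score of at least 1.8 in each of two replicates, scored against plate mean and spread of sample wells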;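 note: positive z means more ATP and so rescue of galactose-driven cybrid death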). The conditions noted are these: complex I mutant cybrid cells, 72 h, stronger effect = higher value.
Assay [28] addresses ATP-dependent translocase ABCB1 (Homo sapiens) (UniProt P08183). Put plainly: P-glycoprotein substrate transport blockade – cell-based (AID 377; in the data active = fluorescence slope change above about 50%). The conditions noted are these: MDR1-expressing cells, fluorescent substrate accumulation slope; stronger effect = higher value; concentration not given here.
Assay [29] is described as follows: MELAS cybrid and Rieske KO viability enhancers – cell-based, MELAS cybrids, Rieske KO mouse fibroblasts, CellTiter-Glo, primary screen (AID 1508586;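 active = mean z-score across replicates of 1.96 or higher in either the MELAS or the Rieske mutant cell line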;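 note: z relative to plate mean and SD of compound and empty wells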). The conditions noted are these: low glucose.
Where [30] appears, read: stronger effect = lower value, cell number ratio, induced over uninduced.
[31] abbreviates: measured here: relative caspase fold change +Dox/-Dox.
Where [32] appears, read: measured here: total cells with miR-34 induction, stronger effect = lower value.
Where [33] appears, read: measured here: total cells without miR-34 induction.

By inhibition is commonly meant the drop in the measured response relative to a control, in per cent. As a reminder, the viability is a read-out of living cells in per cent, often relative to untreated cells.

Several values for one entry are separate records, joined by “and”; a condition that tells them apart may be missing. Equal values may be shown once. Inconclusive results are not listed. For part of these data: Results with a measured potency or affinity are listed apart. Activity calls are given as the source filed them. Unless noted, the rule behind the calls is not given here.

ATP-dependent translocase ABCB1 (Homo sapiens), sequence (P08183 whole entry, looked up): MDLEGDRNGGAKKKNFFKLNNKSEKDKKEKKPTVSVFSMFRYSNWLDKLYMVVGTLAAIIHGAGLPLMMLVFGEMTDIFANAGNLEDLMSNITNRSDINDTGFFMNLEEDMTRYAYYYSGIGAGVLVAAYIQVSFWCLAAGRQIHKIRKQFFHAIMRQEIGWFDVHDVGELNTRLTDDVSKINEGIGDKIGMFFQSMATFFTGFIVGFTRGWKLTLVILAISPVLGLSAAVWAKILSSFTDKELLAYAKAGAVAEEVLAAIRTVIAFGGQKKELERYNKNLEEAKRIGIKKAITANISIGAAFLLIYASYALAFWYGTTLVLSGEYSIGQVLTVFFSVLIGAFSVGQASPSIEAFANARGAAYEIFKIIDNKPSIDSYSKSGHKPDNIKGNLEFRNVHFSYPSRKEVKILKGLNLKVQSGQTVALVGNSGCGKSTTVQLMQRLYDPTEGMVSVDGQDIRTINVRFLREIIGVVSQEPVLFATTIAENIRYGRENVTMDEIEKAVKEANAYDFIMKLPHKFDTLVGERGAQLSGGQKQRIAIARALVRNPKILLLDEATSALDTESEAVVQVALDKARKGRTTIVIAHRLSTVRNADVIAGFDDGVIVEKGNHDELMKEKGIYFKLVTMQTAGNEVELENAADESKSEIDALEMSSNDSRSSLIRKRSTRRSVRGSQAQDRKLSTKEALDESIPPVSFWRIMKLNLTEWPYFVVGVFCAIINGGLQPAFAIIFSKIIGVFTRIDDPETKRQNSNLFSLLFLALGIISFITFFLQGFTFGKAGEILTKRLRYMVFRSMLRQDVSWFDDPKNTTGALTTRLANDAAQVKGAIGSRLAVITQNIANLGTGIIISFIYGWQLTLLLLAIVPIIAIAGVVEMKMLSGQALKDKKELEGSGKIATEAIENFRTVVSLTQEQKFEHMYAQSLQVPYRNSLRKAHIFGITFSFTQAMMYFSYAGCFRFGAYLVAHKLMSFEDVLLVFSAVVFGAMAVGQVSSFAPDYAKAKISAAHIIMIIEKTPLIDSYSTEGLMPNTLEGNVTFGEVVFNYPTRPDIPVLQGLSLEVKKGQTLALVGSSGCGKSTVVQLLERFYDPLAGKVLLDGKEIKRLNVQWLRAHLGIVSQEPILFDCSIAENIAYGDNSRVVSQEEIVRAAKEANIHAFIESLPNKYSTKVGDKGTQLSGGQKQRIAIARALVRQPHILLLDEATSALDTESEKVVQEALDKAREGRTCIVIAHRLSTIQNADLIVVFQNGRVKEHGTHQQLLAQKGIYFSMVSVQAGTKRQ

As for `CC1(C)[C@@H](O)CC[C@]2(C)[C@H]3C(=O)C=C4[C@@H]5C[C@@](C)(C(=O)O)CC[C@]5(C)CC[C@@]4(C)[C@]3(C)CC[C@@H]12`, the inhibition in [1] is 6.1% (inactive). Also, the result in [2], in [3], in assay [4], in assay [5], in assay [6] and in [7] was inactive. Further, in [8], the outcome was inactive. The remaining NAD in assay [9] is 10 nM (inactive). Further, the luciferase signal in assay [10] was 56 AU (inactive).

In the case of `NCCCCCCNS(=O)(=O)c1cccc2c(Cl)cccc12`, the inhibition in assay [11] was -15.2% and 22.6% and 2.95%; in assay [1], 8.63% (inactive). Besides, the score in assay [12] was 1.04 and 1.62 and 0.88. Moreover, the rescue above control in assay [13] is 4.12 and -5.26 and -2.52. In addition, the cytochrome c release ratio in [14] was 1.16 and 0.95 and 1.09. Also, the inhibition of aggregation in assay [15] is 51% and 55.6% and 36.6%. Further, in assay [16], the glutamate uptake change was 18.7% and -10.2% and 14.1%. In assay [17], this compound came in with an inclusion score of 1. For the same compound, the aggregation suppression score in assay [18] is 0.802 and 0.897 and 0.965. Also, the period change in assay [19] was 0.025 h (inactive). In addition, the results for the fold change in assay [20] (setting [30]) and in [20] (setting [31]) were 0.955 (inactive) and 0.859, respectively. Also, the cell count turned out to be 4060 in [20] (setting [32]) and 4250 in [20] (setting [33]). Besides, the fold fluorescence in assay [21] was 9.13 [at 132.5 µM] (inactive).

On to `O=C(O)c1cc2cc(Cc3cccnc3)ccc2o1`, for which the inhibition in assay [11] was 22.5%; in assay [24] it was -2% (inactive); in assay [1] it was 4.63% (inactive). Further, the score in assay [12] was found to be 1.36. Moreover, the rescue above control in assay [13] is -5.98. The cytochrome c release ratio in [14] is 1.03. In [15], this compound displayed an inhibition of aggregation of 1.59%. In assay [22], the normalised LDH release worked out at 1.48. In addition, the glutamate uptake change in assay [16] is -0.47%. Further, the inclusion score in assay [17] was 2. Besides, the aggregation suppression score in assay [18] was determined as 1.23. Moreover, the period change in [19] is 0.065 h (inactive). Also, in [23], the parasite load remaining was 124% (inactive). In addition, in assay [23], the viability was 73.4%. In addition, the fluorescence ratio (interference) in assay [25] is 1 (inactive). In addition, the fold change in assay [20] (setting [30]) is 0.956 (inactive) and 0.926 (inactive); in assay [20] (setting [31]), 0.671 and 1.19. Also, the cell count in [20] (setting [32]) is 10100 and 5310; in assay [20] (setting [33]), 10600 and 5730. For the same compound, the call in [26] was inactive. In addition, the z-score in [27] is 0.16 (inactive).

Regarding `C=C1CC[C@H](O)C/C1=C/C=C1\CCC[C@]2(C)[C@@H]([C@H](C)/C=C/[C@H](C)C(C)C)CC[C@@H]12`, the fluorescence slope change in [28] was 66.6% (active). In assay [23], the parasite load remaining is 50.6% (inactive). Further, in [23], the viability was 130%. Further, the inhibition in assay [1] was 12.3% (inactive). Further, the fold change in assay [20] (setting [30]) was 0.934 (inactive); in assay [20] (setting [31]), 1.53. Moreover, the cell count amounted to 7580 in assay [20] (setting [32]) and 8110 in assay [20] (setting [33]). For the same compound, in assay [9], the remaining NAD is 10 nM (inactive). Further, in assay [10], the luciferase signal was 144 AU (inactive).

Take `CN(C)c1nc(N)c(C(=O)N=C(N)N)nc1Cl`: the period change in [19] is -0.18 h (inactive). Moreover, the inhibition in [24] was -2% (inactive); in assay [1], 11.7% (inactive). Also, the fluorescence ratio (interference) in assay [25] is 1 (inactive). Besides, the fold change was 1.07 (inactive) in assay [20] (setting [30]) and 1.7 in assay [20] (setting [31]). The cell count in assay [20] (setting [32]) amounted to 10400; in assay [20] (setting [33]), 9710. In addition, the compound was called inactive in assay [26]. For the same compound, the z-score in assay [27] is 0.335 (inactive).

Regarding `CN[C@@H]1[C@@H](O[C@H]2O[C@H](CO)[C@@H](N)[C@H](O)[C@H]2O)O[C@H]2C[C@@H](N)[C@@H](O[C@H]3[C@H](O)[C@@H](O)[C@H](N)C[C@@H]3N)O[C@@H]2[C@@H]1O`, the parasite load remaining in assay [23] was 21.5% (inactive). In assay [23], the viability was found to be 69%. Moreover, the inhibition in assay [1] is 3.92% (inactive). The values for the fold change in assay [20] (setting [30]) and in assay [20] (setting [31]) were 0.906 (inactive) and 1.04, respectively. In addition, the cell count in [20] (setting [32]) was determined as 9860; in [20] (setting [33]) it was 10900. For the same compound, the z-score in [29] (MELAS cybrid survival, CellTiter-Glo 48 h, stronger effect = higher value) is 0.598 (inactive); in assay [29] (Rieske KO mouse fibroblast survival, CellTiter-Glo 72 h), 0.317; in assay [27], 0.86 (inactive). The remaining NAD in assay [9] was 10 nM (inactive). Moreover, the luciferase signal in [10] was 28 AU (inactive).
